Measurements: PubChem BioAssay AID1159580 (chemical genetic matrix, 2015)
Out of some 5,500 compounds screened, about 2,000 (36%) were called active. Roughly 18% stayed inconclusive and do not appear here. No stated cut-off is given here; in the data, active means normalized growth mostly below about 0.91 (no sharp cut-off); inconclusive means no clear call, values can overlap the other calls; inactive means mostly above about 0.92. This is one part of the list.

Experiment: chemical genetic growth profiling, strain panel (AID 1159580);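 further: tested at 20 µM; growth read once vehicle control cultures reached saturation at 30 °C; 1 = growth at the plate median or of vehicle wells; lower values mean less growth of the strain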
Settings: S. cerevisiae deletion strains, growth OD

Measured: normalized growth

c1ccc2sc(C3(N4CCCCC4)CCCCC3)cc2c1
inactive: locus YAL013W, strain DEP1, active compounds read low 0.964 | locus YAL040C, strain CLN3, active compounds read low 1.01 | locus YCL061C, strain MRC1 (second series), active compounds read low 0.995 | locus YDR150W, strain NUM1, active compounds read low 1 | locus YDR363W, strain ESC2, active compounds read low 0.937 | locus YER002W, strain NOP16, active compounds read low 1.01 | locus YGR078C, strain PAC10, active compounds read low 0.983 | locus YGR229C, strain SMI1, active compounds read low 0.93 | locus YMR263W, strain SAP30, active compounds read low 1 | locus YMR307W, strain GAS1, active compounds read low 0.976 | locus YNL128W, strain TEP1, active compounds read low 0.988 | locus YNL153C, strain GIM3, active compounds read low 1.01 | locus YNL175C, strain NOP13, active compounds read low 1.03 | locus YNL197C, strain WHI3, active compounds read low 0.986 | locus YNL224C, strain SQS1, active compounds read low 1 | locus YOR083W, strain WHI5 (second series), active compounds read low 1.04 | locus YPL055C, strain LGE1, active compounds read low 0.907

COc1cc(O)c(C(=O)/C=C/c2ccc(OC)c(O)c2)c(OC)c1
active: locus YAL026C, strain drs2, active compounds read low 0.906 | locus YBR009C, strain hhf1, active compounds read low 0.846 | locus YBR023C, strain chs3, active compounds read low 0.912 | locus YDR195W, strain ref2 1.17 [resistant] | locus YDR392W, strain spt3, active compounds read low 0.413 | locus YER155C, strain BEM2 (second series), active compounds read low 0.765 | locus YGL253W, strain hxk2, active compounds read low 0.806 | locus YHR142W, strain chs7, active compounds read low 0.712 | locus YJL095W, strain BCK1 (second series), active compounds read low 0.86 | locus YJL129C, strain trk1, active compounds read low 0.852 | locus YJL164C, strain tpk1, active compounds read low 0.842 | locus YJL166W, strain qcr8, active compounds read low 0.799 | locus YJL187C, strain SWE1, active compounds read low 0.914 | locus YKL160W, strain elf1, active compounds read low 0.893 | locus YLL001W, strain dnm1, active compounds read low 0.891 | locus YLL026W, active compounds read low 0.857 | locus YLR027C, strain aat2, active compounds read low 0.841 | locus YLR221C, strain rsa3, active compounds read low 0.79 | locus YLR258W, strain gsy2, active compounds read low 0.903 | locus YLR262C, strain YPT6 (second series), active compounds read low 0.752 | locus YLR320W, strain mms22, active compounds read low 0.793 | locus YML120C, strain ndi1, active compounds read low 0.828 | locus YMR058W, strain fet3, active compounds read low 0.847 | locus YMR205C, strain PFK2, active compounds read low 0.845 | locus YNL071W, strain lat1, active compounds read low 0.566 | locus YOR070C, strain gyp1, active compounds read low 0.895 | locus YOR083W, strain WHI5, active compounds read low 0.859 | locus YOR106W, strain vam3, active compounds read low 0.822 | locus YOR290C, strain snf2, active compounds read low 0.751 | locus YPL051W, strain arl3, active compounds read low 0.856 | locus YPL078C, strain atp4, active compounds read low 0.796
inactive: locus YAL021C, strain ccr4, active compounds read low 0.994 | locus YAL030W, strain snc1, active compounds read low 0.961 | locus YBL061C, strain skt5, active compounds read low 0.939 | locus YBR171W, strain sec66, active compounds read low 0.993 | locus YBR231C, strain swc5, active compounds read low 0.925 | locus YBR279W, strain paf1, active compounds read low 0.965 | locus YCL011C, strain gbp2, active compounds read low 0.91 | locus YCL016C, strain dcc1, active compounds read low 0.971 | locus YCL061C, strain MRC1, active compounds read low 0.954 | locus YCL069W, strain vba3, active compounds read low 0.946 | locus YCR088W, strain abp1, active compounds read low 0.995 | locus YDL005C, strain med2, active compounds read low 1.01 | locus YDL040C, strain nat1, active compounds read low 1.01 | locus YDR001C, strain nth1, active compounds read low 0.992 | locus YDR069C, strain doa4, active compounds read low 1.06 | locus YDR137W, strain rgp1, active compounds read low 0.912 | locus YDR159W, strain sac3, active compounds read low 0.929 | locus YDR297W, strain sur2, active compounds read low 1.01 | locus YDR334W, strain swr1, active compounds read low 0.983 | locus YDR335W, strain msn5, active compounds read low 0.935 | locus YEL003W, strain gim4, active compounds read low 0.927 | locus YEL037C, strain rad23, active compounds read low 0.988 | locus YEL061C, strain CIN8 (second series), active compounds read low 0.918 | locus YER015W, strain faa2, active compounds read low 0.956 | locus YER016W, strain bim1, active compounds read low 1.02 | locus YER111C, strain swi4, active compounds read low 0.98 | locus YFR010W, strain ubp6, active compounds read low 0.959 | locus YGL167C, strain pmr1, active compounds read low 1.02 | locus YGL173C, strain kem1, active compounds read low 0.939 | locus YGL227W, strain vid30, active compounds read low 0.96 | locus YGL240W, strain doc1, active compounds read low 0.946 | locus YHR013C, strain ard1, active compounds read low 1.02 | locus YHR027C, strain rpn1, active compounds read low 0.987 | locus YHR030C, strain SLT2, active compounds read low 0.922 | locus YHR079C, strain IRE1, active compounds read low 0.943 | locus YJL092W, strain hpr5, active compounds read low 0.957 | locus YJL095W, strain BCK1, active compounds read low 0.941 | locus YJL115W, strain asf1, active compounds read low 1 | locus YJL154C, strain vps35, active compounds read low 1.02 | locus YJR066W, strain TOR1, active compounds read low 0.897 | locus YKR026C, strain gcn3, active compounds read low 0.992 | locus YKR091W, strain srl3, active compounds read low 1.01 | locus YLL041C, strain sdh2, active compounds read low 1.01 | locus YLR113W, strain HOG1, active compounds read low 0.982 | locus YLR342W, strain FKS1, active compounds read low 1 | locus YLR357W, strain rsc2, active compounds read low 0.933 | locus YLR370C, strain arc18, active compounds read low 0.944 | locus YLR384C, strain iki3, active compounds read low 1.03 | locus YMR125W, strain sto1, active compounds read low 0.9 | locus YMR129W, active compounds read low 0.992 | locus YMR231W, strain pep5, active compounds read low 0.98 | locus YNL183C, strain NPR1, active compounds read low 0.958 | locus YNL209W, strain ssb2, active compounds read low 1.01 | locus YNL248C, strain rpa49, active compounds read low 0.909 | locus YNL322C, strain KRE1 (second series), active compounds read low 0.997 | locus YNR049C, strain mso1, active compounds read low 0.997 | locus YOR001W, strain rrp6, active compounds read low 0.905 | locus YOR080W, strain dia2, active compounds read low 1.01 | locus YOR231W, strain MKK1, active compounds read low 0.931 | locus YOR265W, strain rbl2, active compounds read low 0.988 | locus YOR270C, strain vph1, active compounds read low 0.833 | locus YPL106C, strain sse1, active compounds read low 0.929 | locus YPL240C, strain hsp82, active compounds read low 0.976 | locus YPL256C, strain CLN2, active compounds read low 0.942
